Hits are enriched below; roughly 19% of the tested compounds scored in any of these assays.
IL-1B inflam inh = inflammasome signaling inhibition, IL-1 beta readout; AID 743279; actives 4.7% (n = 360,000); activity change, % at 57.5 µM; THP-1 LPS/ATP IL-1B secretion, AlphaLISA, 16 h; stronger effect = lower value; in the data active = activity change below about -50%; inconclusive = mostly about -30% to -49%
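THP-1 cells pretreated 1 hr with compounds (up to 57.5 uM final), then stimulated with LPS (250 ng/mL final) plus ATP (1.25 mM final); secreted IL-1B measured by AlphaLISA after 16 hr, decreased signal indicating inhibition.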
HT1080NT lethal = kills 2HG-producing HT-1080-NT fibrosarcoma cells; actives 1.6% (n = 360,000); HT-1080-NT fibrosarcoma viability, CellTiter-Glo ATP luminescence, 48 h; AID 686970; Potency, µM (highest dose often 46.1 µM), for the others: top-dose activity, negative = less viability, usual class: cytotoxic;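 note: NT is the 2HG producing partner of a matched IDH1 knockdown line; potency is the fitted concentration of half-maximal effect; 0% = DMSO-treated cells and -100% = media-only wells without cells; nearly all actives have a fitted effect of over 55% in size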
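Fibrosarcoma NT cells, 750 per well in 5% FBS RPMI, were exposed to compound for 48 hours. Viability: CellTiter-Glo luminescence.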
DT40 TDP1 CPT = growth inhibition of DT40 Tdp1-/-;hTDP1 cells with camptothecin (screen for TDP1 inhibitors); actives 12% (n = 420,000); Potency, µM (top dose mostly 46.2 µM), for the others: at the highest dose activity change, negative = growth inhibition, hits mostly inhibitors; chicken DT40 Tdp1-/-;hTDP1 cells + 20 nM CPT, ATP luminescence, 48 h; note: potency is the fitted concentration of half-maximal effect; nearly all actives have a fitted effect of over 55% in size
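Cell growth measured by CellTiter-Glo luminescence after a minimum 48 h, 37 C compound exposure with 20 nM CPT in Tdp1-knockout DT40 cells stably expressing hTDP1, seeded 400/well; qHTS titration format.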
HT1080 IDH1KD tx = kills HT-1080 cells with IDH1 knockdown; HT-1080 IDH1 knockdown viability, ATP luminescence, 48 h; Potency, µM (doses to about 46.1 µM), without a hit: at the top dose activity, negative = toxicity, most hits filed as cytotoxic; actives 2% (n = 360,000);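 note: potency is the fitted concentration of half-maximal effect; 0% = DMSO wells and -100% = cell-free medium wells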
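CellTiter-Glo luminescence after 48 h compound exposure at 37 degrees C of IDH1-knockdown HT-1080 cells in 5% FBS RPMI. %Activity scaled between DMSO wells and cell-free media wells, with curves fitted and assigned curve classes.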
DT40 TDP1 no CPT = qHTS for Inhibitors of human tyrosyl-DNA phosphodiesterase 1 (TDP1): qHTS in cells in absence of CPT; DT40 Tdp1-/- hTDP1 cells, no CPT, ATP luminescence, 48 h; actives 15% (n = 420,000); Potency, µM (titrated, usually from 46.2 µM), without a hit: at the top dose activity change, negative = growth inhibition, most hits filed as inhibitors; note: potency is the fitted concentration of half-maximal effect; nearly all actives have a fitted effect of over 55% in size
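Cells were dispensed at 400 per well, compounds added by pin tool, plates incubated ≥48 hr at 37 °C, then CellTiter-Glo added for 30 min at room temperature before luminescence reading. Line: DT40 Tdp1-/- complemented with hTDP1; camptothecin omitted.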
An asterisk follows results filed as active; u = inconclusive; x = not tested or not shown; ! = not confirmed by another sample. Unless noted, calls come from the whole dose curve; as a rule, active = well fitted curve in the direction sought with a large enough effect; inconclusive = small, poorly fitted or top-dose-only effect, or another doubt; inactive = no such curve, though single readings can be large; an effect the other way counts as inactive or inconclusive. Unless noted, % is set by controls: 0 for no effect and ±100 for the full control effect.

SMILES | IL-1B inflam inh | HT1080NT lethal | DT40 TDP1 CPT | HT1080 IDH1KD tx | DT40 TDP1 no CPT
CCCOc1cc(N)ccc1C(=O)OCCN(CC)CC | 23.1 | -2.7% | 0.128µM*! | -1.7% | u
Cc1oc2cc3oc(=O)c(CCC(=O)N4C[C@H]5C[C@@H](C4)c4cccc(=O)n4C5)c(C)c3cc2c1C | -25.0 | -15.5% | u | -5.1% | u
O=C(NCCc1ccccc1)C(=O)NCC1CCCN1S(=O)(=O)c1ccccc1 (configuration not stated) | 0.3 | -24.8% | 13µM* | u | 10.3µM*
Cn1c(-c2ccc3ccccc3n2)nc2cnccc21 | 0.0 | -4.0% | 18.4µM* | -2.3% | 14.6µM*
CC(C)CCC(=O)N1CCOC1=O | 15.1 | u | -0.1% | 4.6% | -4.2%
C[C@@H]1CN([C@H](C)CO)S(=O)(=O)c2ccc(C#CCN(C)C)cc2O[C@@H]1CN(C)Cc1ccccc1F | -21.2 | 2.3% | u | 2.1% | u
CCCCN(C)CCN1C(=O)C2C(C(=O)Nc3ccc(Cl)cc3)C3C=CC2(O3)C1C(=O)NC1CCCCC1 (configuration not stated) | -60.1* | -18.7% | 9.1% | u | -15.9%
COc1ccc(N2CCN(C(=O)CSc3nnc(C4CC4)n3C3CC3)CC2)cc1 | 7.1 | 7.6% | -16.3% | 8.2% | -6.2%
Cc1ccc(S(=O)(=O)SCCCSS(=O)(=O)c2ccc(C)cc2)cc1 | 34.6 | 12.9% | 18.4µM* | 1.5% | 20.6µM*
CCOc1ccc(NC(=O)Cn2c(=O)n(-c3cccc(Cl)c3)c(=O)c3c2c2cc(C)ccc2n3C)cc1 | x | x | -9.2% | x | 0.9%
Cc1cc(C)c(NC(=O)Cn2c(=O)n(CCc3ccccc3)c(=O)c3ccccc32)c(C)c1 | x | x | 14.6µM* | x | 20.6µM*
CC(=O)c1ccc(-c2cnc3c(NC=O)cc(-c4ccc(N5CCN(C)CC5)cc4)cn23)cc1 | -26.8 | 25.9µM* | u | u | 20.6µM*
COc1ccc(NC(=O)CCNS(=O)(=O)c2ccccc2F)cc1S(N)(=O)=O | 11.2 | 10.0% | -5.0% | 13.1% | 3.4%
CN(C)c1ccc(NC(=O)CN2C(=O)CC(c3ccccc3)=Nc3ccccc32)cc1 | -4.6 | -1.9% | 1.7% | 1.0% | -20.8%
N#Cc1ccc(-c2ccc(OCC3CNC(=O)O3)cc2)cc1 (configuration not stated) | -17.3 | -13.1% | 8.2µM* | -0.6% | 13µM*
CC(C)OCCCNC(=O)COCC(=O)Nc1ccc(OCCc2ccccc2)cc1 | -2.1 | u | 18.4µM* | -5.5% | 13µM*
O=S(=O)(Nc1cccc(Cl)c1)c1ccc(-n2cccn2)cc1 | 2.4 | -6.9% | -29.5% | -1.6% | u
OCCN(CCO)c1ncnc2c1sc1nc(N3CCOCC3)c3c(c12)CCCC3 | 0.9 | -18.1% | 16.4µM* | -14.4% | 18.4µM*
NNc1nc(-c2ccccc2)nc(-c2ccccc2)c1Br | -1.7 | 9.1% | u | -1.4% | 8.2µM*
CCN(CC)c1cc(C)c2cc(NC(=O)/C=C/c3ccc(C)cc3)ccc2n1 | x | x | 5.8µM* | x | 5.17µM*
COc1ccc(-c2nnc(SCC(=O)N(C)C3CCCCC3)o2)cc1OC | x | x | 16.4µM* | x | 11.6µM*
COc1ccc(C)cc1NC(=O)C1CCN(S(=O)(=O)c2ccc3c(c2)NC(=O)CO3)CC1 | -1.2 | -3.5% | -25.8% | 1.7% | -9.3%
CCOC(=O)C1(C)CCCCN1C(=O)c1ccc(F)c(C)c1 (configuration not stated) | 1.1 | 7.0% | -66.4% | 9.6% | u
O=C(Nc1nccs1)c1sc2cc(Cl)ccc2c1Cl | 0.0 | -16.4% | u | -7.9% | u
CC(=O)O[C@H]1CC[C@H]2[C@@H]3CCc4cc(O)ccc4[C@H]3CC[C@]12C | 7.9 | 18.4µM* | u | u | u
COc1cccc(CNC(=O)CCc2c(C)nc3c4c(C)cc(C)nc4nn3c2C)c1 | x | x | u | x | 23.1µM*
O=C(Cn1cnc2ccccc2c1=O)N1CCN(c2ccccc2)CC1 | 1.8 | 2.4% | 8.3% | 4.2% | -7.7%
COc1ccc2ccccc2c1-c1sc(Nc2ccccc2)n[n+]1-c1ccc(F)cc1 | -78.1* | u | 20.6µM* | u | 13µM*

Screens deposited in PubChem BioAssay by National Center for Advancing Translational Sciences (NCATS).
